# From PubChem BioAssay (NCATS)
# Records with an inconclusive call do not appear. Activity calls are given as the source filed them. Calls come from the whole dose curve; as a rule, active = well fitted cell-killing curve with a large enough effect; inconclusive = small, poorly fitted or top-dose-only effect; inactive = flat fitted curve, though single readings scatter.
# Assay: Quantitative highthroughput screen to assess conditional lethalithy of NOMO1 cells grown in RPMI1640 with untreated serum (RPMI+s) (AID 1963876); note: nearly all actives have a fitted effect of over 35% in size;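 for viability: 100% = DMSO wells and 0% = empty wells without cells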
# Details: NOMO1 AML cells in RPMI+serum, CellTiter-Glo viability, 48 h; series mostly up to 45.8 µM; viability: at the top concentration
# Method in brief: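 Each medium arm—HPLM with 10% dialyzed FBS, or RPMI1640 with 5 mM glucose and 10% untreated or dialyzed FBS—was screened against an 11-point, 3-fold compound titration for 48 h at 37 °C, with CellTiter-Glo luminescence as endpoint.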
# Potency is the fitted concentration of half-maximal effect.
Compound,viability,Potency
O=c1n(CCCN2CCN(c3cccc(Cl)c3)CC2)nc2ccccn12,99.8% (inactive),
CC(C)OC(=O)C(C(=O)OC(C)C)=C1SC=CS1,102% (inactive),
CNC(=O)c1cc(COc2nnc(Nc3ccc(Cl)cc3)c3ccoc23)ccn1,96.4% (inactive),
Cc1cc(CS(=O)(=O)c2ccccc2)cc(OCc2ccc(CN3CCC[C@H]3CO)cc2)c1,,1.05 µM (active)
COc1ccc(Nc2nccc(NCCO)n2)cc1,107% (inactive),
C[C@H]1Oc2cc(cnc2N)-c2c(nn(C)c2C#N)CN(C)C(=O)c2ccc(F)cc21,91.9% (inactive),
NC(=O)N1c2ccccc2CC(=O)c2ccccc21,101% (inactive),
Cc1cncc2cccc(S(=O)(=O)N3CCCN(C(=O)CN)C[C@@H]3C)c12,,5.9 µM (active)
COC1=C(OC)C(=O)C(CC=C(C)CCC=C(C)CCC=C(C)CCC=C(C)CCC=C(C)CCC=C(C)CCC=C(C)CCC=C(C)CCC=C(C)CCC=C(C)C)=C(C)C1=O,88.5% (inactive),
CON=C(C(=O)N[C@@H]1C(=O)N2C(C(=O)O)=C(Cn3ccc(=N)n3CCO)CS[C@H]12)c1csc(N)n1,113% (inactive),
COC(=O)C1=C(C)NC(C)=C(C(=O)OC(C)C)C1c1cccc2nonc12 (stereo not given),112% (inactive),
Clc1cccc(-n2nnnc2NCc2ccccc2Oc2ccccn2)c1Cl,95.2% (inactive),
CC[C@H](CO)Nc1nc(NCc2ccccc2)c2ncn(C(C)C)c2n1,94.8% (inactive),
C1=CCOCc2cc(ccc2OCCN2CCCC2)Nc2nccc(n2)-c2cccc(c2)OCC1,,7.43 µM (active)
CCCCC(=O)O[C@]1(C(=O)CO)[C@@H](C)C[C@H]2[C@@H]3CCC4=CC(=O)C=C[C@]4(C)[C@@]3(F)[C@@H](O)C[C@@]21C,90.6% (inactive),
Fc1ccc(C(c2ccc(F)cc2)N2CCN(CC=Cc3ccccc3)CC2)cc1,102% (inactive),
CC(=O)OCC(=O)[C@@]1(O)[C@H](C)C[C@H]2[C@@H]3C=C(C)C4=Cc5c(cnn5-c5ccccc5)C[C@]4(C)[C@@H]3[C@@H](O)C[C@@]21C,91.5% (inactive),
CNC1[C@H](O)C(O[C@@H]2C(O)C(O[C@H]3O[C@H]([C@@H](C)NC)CC[C@H]3N)[C@@H](N)C[C@H]2N)OC[C@]1(C)O (stereo not given in full),113% (inactive),
COc1ccc(CC2=NN3C([C@@H](CCc4ccccc4)[C@@H](C)O)=NC(C)C3C(=O)N2)cc1OC (stereo not given in full),106% (inactive),
COCCOc1ccc2c(c1)ncn2-c1ccc2cccc(N3CCC(N)CC3)c2n1,,18.7 µM (active)

Compound,viability,Potency
CCOC(=O)O[C@]1(C(=O)OCCl)CC[C@@H]2[C@H]3CCC4=CC(=O)C=C[C@]4(C)[C@@H]3[C@@H](O)C[C@@]21C,102% (inactive),
CC(C)=CCCC(C)=CCCC(C)=CCCC(C)=CCCC(C)=CCCC(C)=CCCC(C)=CCCC(C)=CCCC(C)=CCO,94.5% (inactive),
NC1CCC(Nc2nc(Nc3ccc(C(=O)N4CCCCC4)cc3)c3ncn(-c4cccc(F)c4)c3n2)CC1 (stereo not given),107% (inactive),
CC=CC1=C(C(=O)O)N2C(=O)[C@H](NC(=O)[C@H](N)c3ccc(O)cc3)[C@@H]2SC1,,1.18 µM (active)
COc1ccc2nc(S(=O)Cc3ncc(C)c(OC)c3C)[nH]c2c1 (stereo not given),104% (inactive),
CC1(C)[C@H](O[C@H]2O[C@H](C(=O)O)[C@@H](O)[C@H](O)[C@H]2O[C@@H]2O[C@H](C(=O)O)[C@@H](O)[C@H](O)[C@H]2O)CC[C@@]2(C)[C@H]1CC[C@]1(C)[C@H]2C(=O)C=C2[C@H]3C[C@@](C)(C(=O)O)CC[C@]3(C)CC[C@]21C,93.9% (inactive),
COC(=O)[C@@H]1CC2=CC(=O)CC[C@]2(C)[C@@]23O[C@@H]2C[C@@]2(C)[C@H](CC[C@@]24CCC(=O)O4)[C@@H]13,101% (inactive),
CCOc1cc2ncc(C#N)c(Nc3ccc(F)c(Cl)c3)c2cc1NC(=O)C=CCN(C)C,,16.6 µM (active)
O=C1C(CCC(O)c2ccc(F)cc2)C(c2ccc(O)cc2)N1c1ccc(F)cc1 (stereo not given),108% (inactive),
CS(=O)(=O)c1ccc(C(=O)Nc2ccc(Cl)c(-c3ccccn3)c2)c(Cl)c1,93.8% (inactive),
CC1(C)O[C@@H]2C[C@H]3[C@@H]4CCC5=CC(=O)C=C[C@]5(C)[C@@H]4[C@@H](O)C[C@]3(C)[C@]2(C(=O)CO)O1,102% (inactive),
O=c1c(-c2ccc(O)cc2)coc2cc(O[C@@H]3O[C@H](CO)[C@H](O)[C@H](O)[C@H]3O)ccc12,76.1% (inactive),
Nc1ccc(S(=O)(=O)Nc2ccnn2-c2ccccc2)cc1,94.4% (inactive),
Clc1ccc2c(N3CCN(CCCN4CCN(c5ccnc6cc(Cl)ccc56)CC4)CC3)ccnc2c1,101% [at 23.2 µM] (inactive),
COc1ccc(CCC(=O)Nc2nc3ccc(Cl)cc3s2)cc1OC,99.1% (inactive),
CC(=Cc1ccccc1)C=C1SC(=S)N(CC(=O)O)C1=O,94.7% (inactive),
O=C1c2ccccc2-c2n[nH]c3cccc1c23,,14.8 µM (active)
COc1cc(NC(=O)c2ccc(-c3ccc(Cl)cc3)o2)cc(OC)c1,,1.87 µM (active)
CCN1CCCC1CNC(=O)c1cc(S(N)(=O)=O)ccc1OC (stereo not given),96.2% (inactive),
CC(C)c1ccc(Cn2ccc3c4c(N)nc(NC5CC5)nc4ccc32)cc1,,10.5 µM (active)
